Results filed as inconclusive are left out. A call without a number means that no potency is given here. The source made the active and inactive calls. Calls follow the shape of the dose curve; as a rule, active = well fitted cell-killing curve with a large enough effect in the repeat runs; inconclusive = weak or mixed curves, or effect the other way; inactive = flat fitted curve, though single readings scatter.
assay: qHTS assay to identify small molecule antagonists of the estrogen related receptor signaling pathway with the pleiotropic PPARgamma coactivator (PGC) cell viability counter screen (AID 1224822;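 also: viability read after 17.5 h compound exposure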); details: ERR/PGC reporter cell line viability counter screen; series mostly up to 46.1 µM
Description: National Center for Advancing Translational Sciences [NCATS]
NIH Chemical Genomics Center [NCGC]
U.S. Environmental Protection Agency [EPA]
National Institutes of Environmental Health Sciences [NIEHS]
National Toxicology Program [NTP]
U.S. Food and Drug Administration [FDA]
Estrogen related receptors (ERRs), the first orphan nuclear receptors discovered, play an important role in the control of cellular energy metabolism. ERRs are required for high-energy production in response to the environmental challenges. The pleiotropic PPARgamma coactivator (PGC) is a major partner of ERR and a key regulator in energy homeostasis. Together they have been implicated in the etiology of metabolic disorders such as Type 2 diabetes and metabolic syndrome. ERR-alpha was also identified as an adverse marker for breast cancer progression; ERR-alpha-positive tumors have a poor prognosis. To screen and to identify environmental compounds that perturb the ERR and PGC/ERR signaling pathways could provide valuable information for potential therapeutic or preventive measures in the treatment of metabolic disease. To differentiate true PGC/ERR antagonists or agonist from cytotoxic substances, the assay is multiplexed with cell viability assay.
Tox21 Assay Protocol Summary:
The PGC/ERR cells were dispensed at 2,000 cells/5 ul/well in 1536-well white plates using a Multidrop dispenser. After the assay plates were incubated at a 37 C/5% CO2 incubator for 6 hours, 23 nL of compounds dissolved in DMSO, positive and negative controls or DMSO only was transferred to the assay plate by a pin tool. The plates were incubated at 37 C for 17.5 hours. 1 ul/well of CellTiter-Fluor reagent was added into the assay plates using a Flying Reagent Dispenser. After 30 min incubation at 37 C/5% CO2, the fluorescence intensity in the plates was measured using a ViewLux plate reader.
Potency is read from the fitted curve at half-maximal effect.

SMILES	Potency
CN(C)CCC=C1c2ccccc2CCc2ccccc21	inactive
CC(=O)O[C@]1(C(C)=O)CC[C@H]2[C@@H]3C=C(Cl)C4=CC(=O)[C@@H]5C[C@@H]5[C@]4(C)[C@H]3CC[C@@]21C	inactive
Cc1c(OCC(F)(F)F)ccnc1CS(=O)c1nc2ccccc2[nH]1 (stereo not drawn)	inactive
CN(C)CCN(Cc1cccs1)c1ccccn1	inactive
CN1C(C(=O)Nc2ccccn2)=C(O)c2ccccc2S1(=O)=O	inactive
C[C@]12CCC(=O)C=C1CC[C@@H]1[C@@H]2C(=O)C[C@@]2(C)[C@H]1CC[C@]2(O)C(=O)CO	inactive
CC(C(=O)O)c1cccc(C(=O)c2ccccc2)c1 (stereo not drawn)	inactive
COC(=O)C1=C(C)NC(C)=C(C(=O)OCCN(C)Cc2ccccc2)C1c1cccc([N+](=O)[O-])c1 (stereo not drawn)	23.7 µM (active)
CN(C)c1nc(N(C)C)nc(N(C)C)n1	inactive
CC(C)OC(=O)C(C)(C)Oc1ccc(C(=O)c2ccc(Cl)cc2)cc1	inactive
Oc1ccc(O)cc1	inactive
Cn1cnc([N+](=O)[O-])c1Sc1ncnc2nc[nH]c12	inactive
Cc1[nH]c(=O)c(C#N)cc1-c1ccncc1	inactive

— PubChem BioAssay (Tox21)
